Results filed as inconclusive are left out. Calls of active or inactive are those of the source. Unless noted, the rule behind the calls is not given here.
Columns and labels:
[1] = rapamycin-like changes in RPL19A-GFP expression – cell-based, S. cerevisiae, multiplex flow cytometry, primary screen (AID 1862; in the data active = percent of DMSO control GFP below about 86%;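 note: lower values mimic rapamycin by blocking the RPL19A rise seen in DMSO cells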); conditions: S. cerevisiae RPL19A-GFP strain, flow cytometry fluorescence, 3 h; at 10 µM; stronger effect = lower value
[2] = TOR pathway GLN3 branch reporter MEP2-GFP changes – S. cerevisiae, multiplex flow cytometry, primary screen (AID 1867;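 active = GFP response, as percent of the DMSO control, above the screen-wide mean plus 3 SD, about 139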;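 note: median GFP channel fluorescence of barcode-gated MEP2-GFP cells measured by flow cytometry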); conditions: S. cerevisiae MEP2-GFP strain, 3 h, at 10 µM, stronger effect = higher value
[3] = TOR pathway RTG branch CIT2 reporter changes – S. cerevisiae, GFP fusion, multiplex flow cytometry, primary screen (AID 1870;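 active = percent response above a set limit, the screen-wide mean plus 3 SD, cut at about 130% in these data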;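 note: barcoded CIT2-GFP strain pooled with four other GFP strains with rapamycin as positive control; median GFP fluorescence per well over plate mean of DMSO wells so 100% = DMSO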); conditions: S. cerevisiae CIT2-GFP expression, 3 h, at 10 µM, stronger effect = higher value
[4] = TOR pathway LAP4-GFP level changes – S. cerevisiae, multiplex flow cytometry, primary screen (AID 1873;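 active = GFP signal, as percent of the solvent control, above the screen mean plus 3 SD, about 149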); conditions: S. cerevisiae LAP4-GFP expression, 3 h, at 10 µM, stronger effect = higher value
[5] = reduced mouse 2C T cell binding to pMHC/ICAM-1 vesicles – MLPCN validation set, flow cytometry, LFA-1/ICAM-1 modulator project, pilot screen (AID 2523;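 active = response below a set limit, under 55% cells CD8-positive and vesicle-bound, and CD8 cells' 90th-percentile brightness under 279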;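 for vesicle binding response: mean PE anti-B7-1 fluorescence of CD8+ cells relative to row control; 100% = QL9-loaded vesicles with DMSO vehicle in the same plate row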); conditions: 2C mouse CD8+ T cells, at 7 µM, stronger effect = lower value; double positive events: measured here: CD8+/vesicle+ event percentage
[6] = target: Integrin beta-1 (Homo sapiens) + Integrin alpha-4 (Homo sapiens) (UniProt P13612+P05556); experiment: alpha4beta1 integrin LIBS antibody binding reduction – U937 cells, HUTS-21 mAb, flow cytometry, validation set, VLA-4 allosteric modulator project, pilot screen (AID 2674;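 active = inhibition above 50%, about 3 SD of the validation set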;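 note: antibody binding induced by the VLA-4 ligand LDV present at three times its Kd; 0% = LDV ligand with antibody and no compound and 100% = antibody without LDV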); conditions: HUTS-21 LIBS mAb binding, at 6.7 µM, stronger effect = higher value
Sequence of Integrin beta-1 (Homo sapiens) + Integrin alpha-4 (Homo sapiens) (P05556 whole entry, looked up): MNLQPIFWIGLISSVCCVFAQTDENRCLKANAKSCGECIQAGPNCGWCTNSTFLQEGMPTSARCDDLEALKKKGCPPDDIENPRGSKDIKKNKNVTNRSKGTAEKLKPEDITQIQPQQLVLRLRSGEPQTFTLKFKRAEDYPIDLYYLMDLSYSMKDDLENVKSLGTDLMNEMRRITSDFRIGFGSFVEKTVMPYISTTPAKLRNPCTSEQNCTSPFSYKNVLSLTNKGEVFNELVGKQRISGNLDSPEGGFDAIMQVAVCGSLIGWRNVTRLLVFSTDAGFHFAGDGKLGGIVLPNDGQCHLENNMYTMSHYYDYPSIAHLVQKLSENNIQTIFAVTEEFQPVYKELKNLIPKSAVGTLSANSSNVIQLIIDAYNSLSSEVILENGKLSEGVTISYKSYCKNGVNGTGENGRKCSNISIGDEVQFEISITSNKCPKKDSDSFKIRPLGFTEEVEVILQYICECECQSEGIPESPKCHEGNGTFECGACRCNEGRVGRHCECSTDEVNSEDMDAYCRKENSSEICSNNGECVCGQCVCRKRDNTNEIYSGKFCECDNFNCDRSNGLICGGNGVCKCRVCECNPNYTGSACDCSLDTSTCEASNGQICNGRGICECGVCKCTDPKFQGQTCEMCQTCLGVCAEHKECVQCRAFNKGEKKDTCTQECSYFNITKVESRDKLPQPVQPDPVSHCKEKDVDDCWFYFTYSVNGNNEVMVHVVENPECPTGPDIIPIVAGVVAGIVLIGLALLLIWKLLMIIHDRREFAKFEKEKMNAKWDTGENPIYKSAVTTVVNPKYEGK
Sequence of Integrin beta-1 (Homo sapiens) + Integrin alpha-4 (Homo sapiens) (P13612 whole entry, looked up): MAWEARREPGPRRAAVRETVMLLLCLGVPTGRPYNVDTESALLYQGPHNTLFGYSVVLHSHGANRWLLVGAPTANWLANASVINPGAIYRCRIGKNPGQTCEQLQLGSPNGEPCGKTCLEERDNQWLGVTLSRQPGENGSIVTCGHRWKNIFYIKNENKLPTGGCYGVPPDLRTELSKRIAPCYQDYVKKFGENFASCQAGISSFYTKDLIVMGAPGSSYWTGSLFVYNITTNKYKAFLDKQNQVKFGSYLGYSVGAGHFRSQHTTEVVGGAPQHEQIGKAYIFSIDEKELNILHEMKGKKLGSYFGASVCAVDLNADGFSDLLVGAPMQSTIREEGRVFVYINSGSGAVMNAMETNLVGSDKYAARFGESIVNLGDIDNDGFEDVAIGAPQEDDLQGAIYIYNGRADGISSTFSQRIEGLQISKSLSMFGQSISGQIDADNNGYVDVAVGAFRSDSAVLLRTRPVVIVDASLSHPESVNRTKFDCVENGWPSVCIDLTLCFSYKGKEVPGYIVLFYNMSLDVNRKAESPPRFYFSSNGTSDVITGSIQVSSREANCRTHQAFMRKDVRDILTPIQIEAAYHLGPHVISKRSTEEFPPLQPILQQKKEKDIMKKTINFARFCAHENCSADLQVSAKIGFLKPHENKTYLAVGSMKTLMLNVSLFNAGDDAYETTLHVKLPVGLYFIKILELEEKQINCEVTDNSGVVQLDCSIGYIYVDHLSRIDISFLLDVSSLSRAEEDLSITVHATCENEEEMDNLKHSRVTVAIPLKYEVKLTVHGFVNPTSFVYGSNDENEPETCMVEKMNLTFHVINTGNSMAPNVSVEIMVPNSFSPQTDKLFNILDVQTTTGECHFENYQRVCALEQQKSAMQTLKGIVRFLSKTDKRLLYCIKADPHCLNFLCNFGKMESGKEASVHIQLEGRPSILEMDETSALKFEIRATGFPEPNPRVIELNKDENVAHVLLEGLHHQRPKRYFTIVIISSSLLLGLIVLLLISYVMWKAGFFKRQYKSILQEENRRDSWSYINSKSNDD

[7] = calorie-restriction mimetic ROS inhibitors, yeast – validation compound set, pilot screen (AID 2706;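 active = superoxide response below 65% of plate, a cut near 3 SD across the whole screen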;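 note: yeast exposed to compound for one week at 30 degrees C before staining; 100% = mean of all compound wells on the same plate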); conditions: S. cerevisiae aging, superoxide DHE fluorescence; at 10 µM; stronger effect = lower value
[8] = target: Beta-adrenergic receptor kinase 1 (Homo sapiens) (UniProt P25098); experiment: GRK2 binders displacing RNA aptamer, biochemical, validation, human GRK2, bead flow cytometry (AID 488806;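 active = aptamer binding inhibition above 30%, about 3 SD of noise from non-fluorescent compounds; inactive = inhibition at or below 30%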); conditions: bead-bound GRK2, FAM-aptamer displacement, at 10 µM, stronger effect = higher value
Sequence of Beta-adrenergic receptor kinase 1 (Homo sapiens) (P25098 whole entry, looked up): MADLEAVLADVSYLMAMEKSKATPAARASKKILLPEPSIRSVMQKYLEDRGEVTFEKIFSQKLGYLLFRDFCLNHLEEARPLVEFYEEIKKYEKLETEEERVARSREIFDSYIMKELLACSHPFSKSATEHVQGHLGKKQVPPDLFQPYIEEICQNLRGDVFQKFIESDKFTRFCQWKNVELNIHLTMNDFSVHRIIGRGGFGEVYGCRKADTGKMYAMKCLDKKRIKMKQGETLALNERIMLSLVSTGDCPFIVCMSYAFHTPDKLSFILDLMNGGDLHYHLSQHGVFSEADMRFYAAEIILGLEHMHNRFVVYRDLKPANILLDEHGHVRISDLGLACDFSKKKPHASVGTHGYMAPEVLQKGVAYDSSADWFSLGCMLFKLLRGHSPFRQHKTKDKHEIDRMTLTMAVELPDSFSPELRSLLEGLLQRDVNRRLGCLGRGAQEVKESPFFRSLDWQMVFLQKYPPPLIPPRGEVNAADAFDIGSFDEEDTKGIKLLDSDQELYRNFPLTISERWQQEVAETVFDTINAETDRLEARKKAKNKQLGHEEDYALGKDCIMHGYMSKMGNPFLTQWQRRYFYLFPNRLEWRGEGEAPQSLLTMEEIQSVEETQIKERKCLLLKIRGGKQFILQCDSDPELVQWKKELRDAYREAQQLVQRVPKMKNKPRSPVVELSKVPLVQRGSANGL

[9] = target: AP-2 complex subunit beta (Homo sapiens) (UniProt P63010); experiment: beta-arrestin/AP2 interaction blockers – biochemical, validation set, GST-AP2 beads, flow cytometry, pilot screen (AID 504541;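 active = inhibition above 54%, about 3 SD of non-fluorescent compounds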;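 note: AP2 carries R879A mutation and is captured from E. coli lysate; bead-bound FITC arrestin peptide fluorescence measuring arrestin peptide binding to AP2; 0% = DMSO wells and 100% = excess unlabeled arrestin peptide control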); conditions: FITC arrestin peptide, at 10 µM, stronger effect = higher value
[10] = cytosolic pH regulators acting via V-ATPase – S. cerevisiae, pHLuorin, HTS validation (AID 504600; in the data active = response above about 15%;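 note: plate controls were DMSO for no effect and reference compound for full effect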); conditions: V-ATPase proton transport, at 10 µM, stronger effect = higher value
[11] = tested on: anti-desmoglein-3 scFv antibody binding to human DSG3; experiment: blockers of pathogenic pemphigus antibody–desmoglein-3 binding – biochemical, validation compound set, bead-based, flow cytometry, pilot screen (AID 588368;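 active = binding below the plate cutoff, the plate median minus 3 SD, with a reading above zero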;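 note: signal is the median channel fluorescence of bead-bound GFP antibody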); conditions: Protein G beads, DSG3-Fc, scFv-GFP binding, at 10 µM, stronger effect = lower value
[12] = tested on: Botulinum neurotoxin type F light chain protease (Clostridium botulinum); experiment: Clostridium botulinum type F light chain protease inhibitors, microsphere substrate cleavage, validation (AID 588459); conditions: multiplex microsphere protease substrate cleavage assay, flow cytometry; at 10 µM; stronger effect = higher value
[13] = target: Botulinum neurotoxin type A (Clostridium botulinum) (UniProt P0DPI0); experiment: BoNT/A light chain protease inhibitors, biochemical, multiplex microsphere flow cytometry, validation set (AID 588460); conditions: at 10 µM, stronger effect = higher value
Sequence of Botulinum neurotoxin type A (Clostridium botulinum) (P0DPI0 whole entry, looked up): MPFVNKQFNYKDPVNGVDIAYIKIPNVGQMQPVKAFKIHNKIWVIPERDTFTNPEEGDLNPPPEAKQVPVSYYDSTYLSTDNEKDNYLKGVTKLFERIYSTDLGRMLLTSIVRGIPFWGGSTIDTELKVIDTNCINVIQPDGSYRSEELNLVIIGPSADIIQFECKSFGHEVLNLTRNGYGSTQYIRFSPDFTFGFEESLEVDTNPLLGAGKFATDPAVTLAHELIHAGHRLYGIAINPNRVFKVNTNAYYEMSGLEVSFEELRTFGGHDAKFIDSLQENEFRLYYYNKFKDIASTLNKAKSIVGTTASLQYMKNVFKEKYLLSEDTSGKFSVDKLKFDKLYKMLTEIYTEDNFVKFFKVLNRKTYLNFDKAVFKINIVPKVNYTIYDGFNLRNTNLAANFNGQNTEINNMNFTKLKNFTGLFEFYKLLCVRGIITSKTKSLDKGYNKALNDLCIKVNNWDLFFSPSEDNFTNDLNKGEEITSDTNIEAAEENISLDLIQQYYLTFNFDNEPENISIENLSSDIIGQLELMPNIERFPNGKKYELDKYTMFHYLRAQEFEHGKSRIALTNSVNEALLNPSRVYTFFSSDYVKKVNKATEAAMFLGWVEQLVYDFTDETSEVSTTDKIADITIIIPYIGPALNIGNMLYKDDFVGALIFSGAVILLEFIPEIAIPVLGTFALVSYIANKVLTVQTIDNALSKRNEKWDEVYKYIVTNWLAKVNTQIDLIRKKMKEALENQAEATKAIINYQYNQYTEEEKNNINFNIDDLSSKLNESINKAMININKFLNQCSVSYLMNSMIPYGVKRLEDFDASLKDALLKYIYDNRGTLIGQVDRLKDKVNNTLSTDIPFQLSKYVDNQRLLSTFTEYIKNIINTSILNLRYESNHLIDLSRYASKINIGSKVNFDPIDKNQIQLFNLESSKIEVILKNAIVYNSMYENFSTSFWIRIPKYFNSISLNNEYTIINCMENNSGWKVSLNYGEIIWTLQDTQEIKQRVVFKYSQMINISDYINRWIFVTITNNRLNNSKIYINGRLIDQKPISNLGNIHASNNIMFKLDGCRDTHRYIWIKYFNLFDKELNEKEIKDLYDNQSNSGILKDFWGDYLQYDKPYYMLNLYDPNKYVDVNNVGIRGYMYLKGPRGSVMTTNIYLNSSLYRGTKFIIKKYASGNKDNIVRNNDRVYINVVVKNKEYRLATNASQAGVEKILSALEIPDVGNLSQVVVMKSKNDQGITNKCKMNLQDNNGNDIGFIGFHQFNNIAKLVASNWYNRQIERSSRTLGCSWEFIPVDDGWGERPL

[14] = target: Lethal factor (Bacillus anthracis) (UniProt P15917); experiment: Bacillus anthracis lethal factor inhibition, microsphere flow cytometry protease assay, validation at 10 µM (AID 588461); conditions: multiplex microsphere protease cleavage assay, stronger effect = higher value
Sequence of Lethal factor (Bacillus anthracis) (P15917 whole entry, looked up): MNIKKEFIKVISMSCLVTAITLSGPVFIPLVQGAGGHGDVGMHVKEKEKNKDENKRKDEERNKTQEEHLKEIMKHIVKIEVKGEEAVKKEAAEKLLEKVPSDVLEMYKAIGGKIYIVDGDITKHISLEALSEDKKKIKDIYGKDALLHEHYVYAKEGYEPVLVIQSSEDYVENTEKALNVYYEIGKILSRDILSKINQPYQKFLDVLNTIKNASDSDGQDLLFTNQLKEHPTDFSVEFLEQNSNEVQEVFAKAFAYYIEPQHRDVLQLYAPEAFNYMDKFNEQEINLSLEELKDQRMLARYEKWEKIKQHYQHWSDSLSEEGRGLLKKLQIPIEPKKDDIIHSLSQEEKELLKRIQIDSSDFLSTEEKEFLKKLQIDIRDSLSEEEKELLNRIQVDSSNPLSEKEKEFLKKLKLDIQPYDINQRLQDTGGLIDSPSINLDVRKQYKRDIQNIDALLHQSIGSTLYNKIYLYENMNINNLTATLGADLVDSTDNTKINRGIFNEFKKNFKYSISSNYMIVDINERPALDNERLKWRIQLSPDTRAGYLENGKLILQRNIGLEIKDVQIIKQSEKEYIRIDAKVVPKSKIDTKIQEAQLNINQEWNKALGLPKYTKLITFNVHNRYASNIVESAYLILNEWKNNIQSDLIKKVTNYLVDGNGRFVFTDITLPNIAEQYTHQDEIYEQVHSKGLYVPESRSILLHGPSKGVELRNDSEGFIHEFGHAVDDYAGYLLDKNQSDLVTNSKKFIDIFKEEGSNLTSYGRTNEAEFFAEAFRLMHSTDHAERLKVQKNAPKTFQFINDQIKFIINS

[15] = Nile Red efflux blockade in pump-expressing yeast – validation compound set, multiplex, phenotypic, pilot screen (AID 588506;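 active = efflux inhibition above 0.42, the validation set average plus 4 SD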;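 note: Nile Red retained in cells so higher fluorescence means more efflux inhibition; 0 = negative control wells and 1 = enniatin B 25 µM full block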); conditions: S. cerevisiae pump-expressing triplex, Nile Red efflux flow cytometry; at 10 µM; stronger effect = higher value
[16] = target: ATP-binding cassette sub-family B member 6 (Homo sapiens) (UniProt Q9NP58); experiment: blockers of ABCB6-driven porphyrin uptake – K562-ABCB6 cells, flow cytometry, validation set, pilot screen (AID 588550;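 active = inhibition above the screen-wide mean plus 3 SD, about 51%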;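 note: 0% = DMSO wells and 100% = benzethonium chloride 70 µM positive control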); conditions: K562-ABCB6 porphyrin accumulation, 1 h, at 10 µM, stronger effect = higher value
[17] = AML differentiation inducers, ER-HoxA9 marrow cells – cell-based, GFP/MAC1 double positive, flow cytometry, validation set, primary screen (AID 588685;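 active = differentiation response of at least 50%, scaled between solvent and reference control, from cells with both markers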;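 note: compound exposure lasts four days before antibody staining and flow analysis; 0% = DMSO wells and 100% = 5 µM fulvestrant positive control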); conditions: stronger effect = higher value

c1ccc(Cn2ccnc2)cc1
63.8%: double positive events [5]
inactive: percent of DMSO control GFP [1] 97.4% | GFP response vs DMSO [2] 97.9% | percent response of DMSO control [3] 90% | GFP response vs DMSO [4] 99.4% | vesicle binding response [5] 185% | inhibition [6] 14.7% | superoxide response (% of plate) [7] 92.9% | aptamer binding inhibition [8] 12% | inhibition [9] 0.17% | response [10] 4.53% | binding (% of control) [11] 97.7% | inhibition [12] 5.2% | inhibition [13] 0.1% | inhibition [14] -0.1% | efflux inhibition (fraction of control) [15] 0.03 | inhibition [16] 9% | differentiation response [17] -16.4%

COc1ccc2c(c1)CC1(CN2C)C(=O)NC(=O)N(CCc2ccccc2)C1=O (stereo not drawn)
inactive: percent of DMSO control GFP [1] 101% | GFP response vs DMSO [2] 98.3% | percent response of DMSO control [3] 96.6% | GFP response vs DMSO [4] 88.1% | vesicle binding response [5] 263% | inhibition [6] -3.57% | aptamer binding inhibition [8] -3% | inhibition [9] -4.29% | response [10] 1.95% | binding (% of control) [11] 104% | inhibition [12] 3.8% | inhibition [13] 1.1% | inhibition [14] -1.5% | efflux inhibition (fraction of control) [15] -0.07 | inhibition [16] 27% | differentiation response [17] 27.6%
65.8%: double positive events [5]

CC(=O)[C@H]1CC[C@H]2[C@@H]3CC[C@H]4C[C@H](O)CC[C@]4(C)[C@H]3C(=O)C[C@]12C
60.9%: double positive events [5]
inactive: percent of DMSO control GFP [1] 100% | GFP response vs DMSO [2] 97.9% | percent response of DMSO control [3] 92% | GFP response vs DMSO [4] 106% | vesicle binding response [5] 146% | inhibition [6] 6.29% | superoxide response (% of plate) [7] 110% | aptamer binding inhibition [8] 3% | inhibition [9] 42.5% | response [10] -11.1% | binding (% of control) [11] 99.5% | inhibition [12] 0.8% | inhibition [13] 2.5% | inhibition [14] -1.9% | efflux inhibition (fraction of control) [15] 0.14 | inhibition [16] 5% | differentiation response [17] 46.6%

C[N+]1(C)CCN(c2ccccc2)CC1
53.4%: double positive events [5]
inactive: percent of DMSO control GFP [1] 103% | GFP response vs DMSO [2] 94.8% | percent response of DMSO control [3] 107% | GFP response vs DMSO [4] 87.3% | vesicle binding response [5] 172% | inhibition [6] -1.17% | superoxide response (% of plate) [7] 93.3% | aptamer binding inhibition [8] 0% | inhibition [9] -8.27% | response [10] 1.95% | binding (% of control) [11] 100% | inhibition [12] -7.6% | inhibition [13] -1% | inhibition [14] -6.3% | efflux inhibition (fraction of control) [15] -0.2 | inhibition [16] 12% | differentiation response [17] -14.7%

CN[C@H]1C[C@H]2O[C@@](C)([C@H]1OC)n1c3ccccc3c3c4c(c5c6ccccc6n2c5c31)C(=O)NC4
64%: double positive events [5]
inactive: percent of DMSO control GFP [1] 104% | GFP response vs DMSO [2] 105% | percent response of DMSO control [3] 107% | GFP response vs DMSO [4] 84.1% | vesicle binding response [5] 105% | inhibition [6] -86.6% | inhibition [9] 0.54% | response [10] 1.34% | inhibition [14] 6.2% | efflux inhibition (fraction of control) [15] 0.14 | inhibition [16] -76% | differentiation response [17] 12%

COc1ccc(C(=O)N2CCCC2=O)cc1
active: inhibition [9] 61%
inactive: percent of DMSO control GFP [1] 104% | GFP response vs DMSO [2] 107% | percent response of DMSO control [3] 105% | GFP response vs DMSO [4] 130% | vesicle binding response [5] 241% | inhibition [6] -6.23% | superoxide response (% of plate) [7] 94.5% | aptamer binding inhibition [8] -4% | response [10] 2.82% | binding (% of control) [11] 100% | efflux inhibition (fraction of control) [15] -0.04 | inhibition [16] 4% | differentiation response [17] 3.88%
61.6%: double positive events [5]

CN[C@H](C)[C@H](O)c1ccccc1
inactive: percent of DMSO control GFP [1] 90.2% | GFP response vs DMSO [2] 131% | percent response of DMSO control [3] 102% | GFP response vs DMSO [4] 87.5% | vesicle binding response [5] 176% | inhibition [6] 8.4% | superoxide response (% of plate) [7] 97.6% | aptamer binding inhibition [8] 4% | inhibition [9] 39.6% | response [10] -4.76% | binding (% of control) [11] 102% | efflux inhibition (fraction of control) [15] 0.27 | inhibition [16] 5% | differentiation response [17] -0.82%
53.3%: double positive events [5]

Cc1ccc2c(c1)C1CN(C)CCC1N2C(=O)Nc1cccc(Cl)c1 (stereo not drawn)
inactive: percent of DMSO control GFP [1] 99.5% | GFP response vs DMSO [2] 102% | percent response of DMSO control [3] 109% | GFP response vs DMSO [4] 95.4% | vesicle binding response [5] 242% | inhibition [6] 30.5% | superoxide response (% of plate) [7] 93.4% | aptamer binding inhibition [8] -3% | inhibition [9] 27.7% | response [10] -6.89% | binding (% of control) [11] 102% | inhibition [12] -0.9% | inhibition [13] -0.1% | inhibition [14] 0% | efflux inhibition (fraction of control) [15] -0.09 | inhibition [16] 4% | differentiation response [17] -18%
56.9%: double positive events [5]

CC[N+]1(C)CCCC(OC(=O)C(O)(c2ccccc2)c2ccccc2)C1 (stereo not drawn)
61%: double positive events [5]
inactive: percent of DMSO control GFP [1] 99% | GFP response vs DMSO [2] 102% | percent response of DMSO control [3] 103% | GFP response vs DMSO [4] 103% | vesicle binding response [5] 160% | inhibition [6] 5.69% | superoxide response (% of plate) [7] 96.5% | aptamer binding inhibition [8] 4% | inhibition [9] -0.87% | response [10] -0.49% | binding (% of control) [11] 107% | inhibition [12] 0.8% | inhibition [13] -0.6% | inhibition [14] 8% | efflux inhibition (fraction of control) [15] 0.04 | inhibition [16] 1% | differentiation response [17] -5.97%

C[C@H]1CCC[C@H](O)CCCCCc2cc(O)cc(O)c2C(=O)O1
52.7%: double positive events [5]
inactive: percent of DMSO control GFP [1] 104% | GFP response vs DMSO [2] 94.8% | percent response of DMSO control [3] 106% | GFP response vs DMSO [4] 87.3% | vesicle binding response [5] 191% | inhibition [6] -7.7% | superoxide response (% of plate) [7] 106% | aptamer binding inhibition [8] -4% | inhibition [9] -16.7% | response [10] 3% | binding (% of control) [11] 106% | inhibition [12] 0.3% | inhibition [13] -0.8% | inhibition [14] -4.3% | efflux inhibition (fraction of control) [15] -0.28 | inhibition [16] 9% | differentiation response [17] -34.1%

From PubChem BioAssay
